{"source": "PubChem BioAssay (NCATS)", "key": {"[1]": {"assay": "qHTS of pediatric cancer cell lines to identify multiple opportunities for drug repurposing: Primary screen for TC32 cells (AID 1347089); further: nearly all actives have a fitted effect of over 60% in size", "outline": "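Measured quantity: luminescence from CellTiter-Glo, reflecting metabolically active TC32 cells following 48 h of compound. Curves came straight from multi-point titrations, with 8 or 11 points in primary and 11 in confirmatory screening.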"}, "[2]": {"assay": "NS1 protein of Zika virus - qHTS assay to identify small molecule inhibitors in human HEK 293 cells (AID 1347053); further: nearly all actives have a fitted effect of over 55% in size", "outline": "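TR-FRET signal from two anti-ZIKV NS1 antibodies quantified NS1 in HEK 293 cells 24 h after MR766 infection at MOI = 0.5; compounds were added 1 h before virus. Uninfected cells and infected cells defined the NS1 normalization range.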"}}, "note": "Inconclusive results are not listed. A call without a number means that no potency is given here. Active and inactive are the calls of the source. The call rests on the fitted dose curve; in most records, active means well fitted curve in the direction sought with a large enough effect; inconclusive means small, poorly fitted or top-dose-only effect, or another doubt; inactive means no such curve, though single readings can be large; an effect the other way counts as inactive or inconclusive. Potency means the concentration at half of the fitted maximal effect.", "data": [{"smiles": "COc1cc(N2CCC(N3CCN(C)CC3)CC2)ccc1Nc1ncc(Cl)c(Nc2ccccc2S(=O)(=O)C(C)C)n1", "values": [{"measurement": "Potency", "setting": "[1]", "result": "inactive"}]}, {"smiles": "CN(C)Cc1cccc(N=C(c2ccccc2)c2c(O)[nH]c3cc(C(=O)N(C)C)ccc23)c1", "values": [{"measurement": "Potency", "setting": "[1]", "result": "inactive"}]}, {"smiles": "CC(C)(C)Cn1c(N)nc2ccc(-c3[nH]c(C(C)(C)C)nc3-c3ccc(F)cc3)nc21", "values": [{"measurement": "Potency", "setting": "[1]", "result": "29400 nM (active)"}]}, {"smiles": "NC1CCC(Nc2nc(Nc3ccc(C(=O)N4CCCCC4)cc3)c3ncn(-c4cccc(F)c4)c3n2)CC1", "note": "(stereo not drawn)", "values": [{"measurement": "Potency", "setting": "[1]", "result": "inactive"}]}, {"smiles": "CO[C@H]1C=CC=C(C)C(=O)NC2=CC(=O)C(NCCN(C)C)=C(C[C@@H](C)C[C@H](OC)[C@@H](O)[C@@H](C)C=C(C)[C@@H]1OC(N)=O)C2=O", "values": [{"measurement": "Potency", "setting": "[1]", "result": "262 nM (active)"}]}, {"smiles": "Nc1ncnc2c1nc(Cl)n2[C@@H]1O[C@H](CO)[C@@H](O)[C@@H]1O", "values": [{"measurement": "Potency", "setting": "[1]", "result": "inactive"}]}, {"smiles": "COc1ccc2cc(-c3nc(-c4ccc(S(C)=O)cc4)[nH]c3-c3ccncc3)ccc2c1", "note": "(stereo not drawn)", "values": [{"measurement": "Potency", "setting": "[1]", "result": "inactive"}]}, {"smiles": "O=C(Nc1cccc(Br)c1)c1cccc(S(=O)(=O)N2CCCCCC2)c1", "values": [{"measurement": "Potency", "setting": "[1]", "result": "inactive"}]}, {"smiles": "CC(C)OC(=O)CCCC=CC[C@@H]1[C@H](C=C[C@@H](O)COc2cccc(C(F)(F)F)c2)[C@H](O)C[C@@H]1O", "values": [{"measurement": "Potency", "setting": "[1]", "result": "inactive"}]}, {"smiles": "CCNc1cc(NC2CCC(O)CC2)nc(Nc2ccc3c(ccn3Cc3ccccc3)c2)n1", "note": "(stereo not drawn)", "values": [{"measurement": "Potency", "setting": "[1]", "result": "inactive"}]}, {"smiles": "O=C(Nc1ccccc1Br)N[C@@H]1CCN(c2ccc(C(F)(F)F)cn2)C1", "values": [{"measurement": "Potency", "setting": "[2]", "result": "inactive"}, {"measurement": "Potency", "setting": "[1]", "result": "inactive"}]}, {"smiles": "Cc1c(NC(=O)c2ccc(C(C)(C)C)cc2)cccc1-c1cn(C)c(=O)c(Nc2ccc(C(=O)N3CCOCC3)cc2)n1", "values": [{"measurement": "Potency", "setting": "[1]", "result": "inactive"}]}, {"smiles": "COc1ccc(C2CC(c3ccccc3)=NN2c2ccc(S(N)(=O)=O)cc2)cc1", "note": "(stereo not drawn)", "values": [{"measurement": "Potency", "setting": "[1]", "result": "inactive"}]}, {"smiles": "Cc1c[nH]c(C=C2C(=O)Nc3ccccc32)c1CCC(=O)O", "values": [{"measurement": "Potency", "setting": "[2]", "result": "inactive"}, {"measurement": "Potency", "setting": "[1]", "result": "inactive"}]}, {"smiles": "O=C(O)Cc1cccc2ccccc12", "values": [{"measurement": "Potency", "setting": "[1]", "result": "inactive"}]}, {"smiles": "NC(=O)NN=Cc1ccc([N+](=O)[O-])o1", "values": [{"measurement": "Potency", "setting": "[2]", "result": "inactive"}, {"measurement": "Potency", "setting": "[1]", "result": "inactive"}]}, {"smiles": "CC[C@H]1OC(=O)[C@H](C)C(=O)[C@H](C)[C@@H](O[C@H]2O[C@H](C)C[C@H](N(C)C)[C@@H]2O)[C@](C)(OC)C[C@@H](C)C(=O)[C@H](C)[C@H]2N(CCCCn3cnc(-c4cccnc4)c3)C(=O)O[C@]12C", "values": [{"measurement": "Potency", "setting": "[1]", "result": "inactive"}]}, {"smiles": "O=C1Nc2ccc(Cl)cc2C(C#CC2CC2)(C(F)(F)F)O1", "note": "(stereo not drawn)", "values": [{"measurement": "Potency", "setting": "[1]", "result": "inactive"}]}, {"smiles": "O=C1c2ccccc2-[n+]2ccc3c([nH]c4ccccc43)c21", "values": [{"measurement": "Potency", "setting": "[1]", "result": "4660 nM (active)"}]}, {"smiles": "C=CCc1ccc(O)c(-c2ccc(O)c(CC=C)c2)c1", "values": [{"measurement": "Potency", "setting": "[1]", "result": "inactive"}]}, {"smiles": "O=C(NCc1ccncc1)C12C[C@H]3C[C@@H](C1)CC(c1ccc(Cl)cc1)(C3)C2", "values": [{"measurement": "Potency", "setting": "[1]", "result": "inactive"}]}, {"smiles": "COc1cc2nc(-c3ccc(N4CCN(C)CC4)cc3)nc(NCCN3CCOCC3)c2cc1OC", "values": [{"measurement": "Potency", "setting": "[2]", "result": "332 nM (active)"}, {"measurement": "Potency", "setting": "[1]", "result": "523 nM (active)"}]}, {"smiles": "C[N+](C)(C)CC(=O)O", "values": [{"measurement": "Potency", "setting": "[1]", "result": "inactive"}]}, {"smiles": "CN1CCN(CCOc2cc(OC3CCOCC3)c3c(Nc4c(Cl)ccc5c4OCO5)ncnc3c2)CC1", "values": [{"measurement": "Potency", "setting": "[1]", "result": "inactive"}]}, {"smiles": "NS(=O)(=O)c1cccc2c1C(=O)c1cccc(O)c1C2=O", "values": [{"measurement": "Potency", "setting": "[1]", "result": "inactive"}]}, {"smiles": "COc1cc2ncnc(Nc3ccc(F)c(Cl)c3)c2cc1OCCCN1CCOCC1", "values": [{"measurement": "Potency", "setting": "[1]", "result": "38000 nM (active)"}]}, {"smiles": "CC1(C)O[C@H]2C[C@@H]3[C@H]4CCC5=CC(=O)C=C[C@]5(C)[C@@]4(F)[C@@H](O)C[C@]3(C)[C@]2(C(=O)CO)O1", "values": [{"measurement": "Potency", "setting": "[2]", "result": "inactive"}, {"measurement": "Potency", "setting": "[1]", "result": "inactive"}]}, {"smiles": "COc1cccc2c1CCCC2CCCN1CCN(C2CCCCC2)CC1", "note": "(stereo not drawn)", "values": [{"measurement": "Potency", "setting": "[1]", "result": "inactive"}]}, {"smiles": "CC=C(C)C(=O)O[C@H]1C(C)=C[C@]23C(=O)[C@@H](C=C(CO)[C@@H](O)[C@]12O)[C@H]1[C@@H](C[C@H]3C)C1(C)C", "values": [{"measurement": "Potency", "setting": "[1]", "result": "inactive"}]}, {"smiles": "Cc1c(O)cccc1C(=O)N[C@@H](CSc1ccccc1)[C@H](O)CN1C[C@H]2CCCC[C@@H]2C[C@@H]1C(=O)NC(C)(C)C", "values": [{"measurement": "Potency", "setting": "[1]", "result": "inactive"}]}, {"smiles": "CCCCCNC(=O)N1CCC(CN(Cc2ccc(Cl)cc2)Cc2ccc([N+](=O)[O-])s2)C1", "note": "(stereo not drawn)", "values": [{"measurement": "Potency", "setting": "[1]", "result": "inactive"}]}, {"smiles": "NC(=O)c1cccc(-c2cc(Nc3ccc(OC(F)(F)F)cc3)ncn2)c1", "values": [{"measurement": "Potency", "setting": "[1]", "result": "inactive"}]}, {"smiles": "CCOC(CN1C(=O)[C@](CC(=O)Nc2ccc(C)cc2)(NC(=O)Nc2ccc(C)cc2)c2ccccc21)OCC", "values": [{"measurement": "Potency", "setting": "[1]", "result": "inactive"}]}]}
